Test results from ChEMBL document CHEMBL4513216, “Probing the Open Global Health Chemical Diversity Library for Multistage-Active Starting Points for Next-Generation Antimalarials” (ACS Infect Dis, 2020).
Out of some 69,000 compounds screened, about 8,600 (12%) showed an effect of 50% or more. What follows is part of a selection rich in strong results, with near analogues and random picks from the rest.

tested on: Plasmodium berghei; assay: Screen against P. berghei liver stage (PbLuc), transformed with Luciferase, at 10uM; type: functional, HepG2; conditions: tested at 10 uM

Structure (SMILES)	INHIBITION [%]
CN(CCc1ccccn1)C(=O)c1cn(CCN2CCNCC2)nn1	-60.7
O=C(C1CCC1)N1CCC2(COCc3cnc(-c4cccnc4)nc32)C1 (stereo unspecified)	-40.4
CCCc1nc(CN(CC)C(=O)c2ccc3[nH]cnc3c2)no1	30.1
Cc1ccc(C(=O)N2CCC3(CCCN(c4ncc(F)cn4)C3)C2)cn1 (stereo unspecified)	36.7
c1cnc(N2CC[C@@H](N3CCOCC3)[C@@H]2Cc2ccncc2)nc1	60
CN1CCC(N(Cc2ccco2)S(=O)(=O)c2ccc(Br)cc2Cl)CC1	61.2
COc1cccc(CN2C[C@@H]3COC[C@]3(COCc3ccncc3)C2)c1	28.4
Cc1nc(C)c(CCNc2ccc(S(N)(=O)=O)cc2C#N)s1	49.9
Cc1ccc(C(=O)Nc2ccc(N3CCC(O)CC3)c(C#N)c2)s1	17.6
CC(C)(C)c1n[nH]c(C2CN(Cc3nnc(C4CCC4)o3)CCO2)n1 (stereo unspecified)	-38.2
CCc1nc(C)c(C(=O)NCCN2CCCC2)s1	-19.9
NC(=O)CCn1cc(CNCCCc2csc(N)n2)c2ccccc21	29
COc1ccc(CCN2CCN(C(=O)c3scnc3C)CC2)cc1	25.3
COc1ccccc1CNC(=O)C1=NN(c2ccc(C)cc2)C(=O)CN1	18.1
CC(C)N1c2sc(-c3ccccc3)nc2CC1C(=O)NC1CCCC1 (stereo unspecified)	57.1
CCNC(=O)[C@@H]1C[C@H](NC(=O)c2ccc(C)s2)CN1Cc1ccc(C)o1	68.9
CN(C)C(=O)c1nc(-c2ccc(S(C)(=O)=O)cc2)c2ccccn12	17.6
Cc1ccc(C(=O)N(C)Cc2cscn2)c(=O)[nH]1	15
COCCNC(=O)[C@H]1C[C@@H]2CCN(Cc3ccncc3)C[C@H]2O1	-1.36
O=C(c1ccco1)N1CCc2onc(Cn3cccn3)c2C1	21.5
Cc1cccc(N2CCN(Cc3nc(CC4CC4)no3)CC2)n1	32.7
O=C(O)c1c(-c2ccncc2)ncc2c1CCN(Cc1ccco1)C2	26.5

Structure (SMILES)	INHIBITION [%]
Cc1nn(C)c2nc(N(Cc3ccccc3)CC3CCCO3)sc12 (stereo unspecified)	32.8
CCCN1CCN(C(=O)CCn2nc(C(F)(F)F)c(Br)c2C)CC1	6.67
NC(=O)N1CC[C@H](O)[C@@H]1Cc1cccnc1	38.1
Cc1cccc(-c2noc(CN3CC(n4cc(C)cn4)C3)n2)c1	90
CCCc1nc(CN(CC)C(=O)c2onc3ccccc23)no1	-14.1
Cc1cc(NC(=O)COC(=O)c2ccc(F)cc2Br)n(C)n1	34.1
CCS(=O)(=O)NC(CCSC)C(=O)Nc1cccc(C)c1C (stereo unspecified)	26.9
CC(C)Sc1nnnn1C1CCCC1	66.9
CC(=O)N(C)CCc1nc(-c2cc(C(N)=O)co2)cs1	-91.4
CC(C)c1cc(CN(C)C(=O)CN2CCC(C(N)=O)CC2)no1	12.7
CCc1ccccc1Nc1noc2c1CN(C(=O)c1ccn(C)n1)CC2	-3.35
Cc1nc(CN2CCN(CC(O)CN3CCOCC3)CC2)oc1C (stereo unspecified)	4.34
COc1ccccc1CCN1CCCC(CN(C)Cc2cc(C)n[nH]2)C1 (stereo unspecified)	36.8
NC(=O)c1cnn2c1NCC(CNCCCc1ccccc1)C2 (stereo unspecified)	6.35
COCCN1CCC2(CC1)CCN(Cc1ccccn1)CC2	-67.6
Cc1cnc(CN2CCC(N(C)Cc3noc(C4CC4)n3)C2)o1 (stereo unspecified)	33.3
Cc1cc(NCc2ccc(S(N)(=O)=O)cc2)nc(C)n1	41.5
O=S(=O)(NCC(O)c1ccc2c(c1)CCO2)c1ccccc1F (stereo unspecified)	50.5
CCC(CC)S(=O)(=O)NC(=O)c1ccc2c(c1)ncn2C	5.11
CCOC(=O)c1cnn(-c2cc(Oc3ccccc3)ncn2)c1N	-10.9
COc1ccccc1CCN(C)Cc1nc(N)nc(N(C)C)n1	34.1
CN(C)C(=O)c1ccc2ccc(N3CCN(CC4CC4)CC3)n2c1	38.3

Structure (SMILES)	INHIBITION [%]
O=C(CN1CCOC(Cn2cccn2)C1)Nc1nncs1 (stereo unspecified)	41.2
OCCNc1nccc(-c2c[nH]nc2-c2cccnc2)n1	15.9
Cc1nc[nH]c1-c1nccn1CCN1CCOC1=O	55.5
CN(C)CCN1C[C@@H]2CN(S(=O)(=O)c3ccccc3)C[C@@H]2C1=O	53.9
COc1ccc(CC2CCCN2CCCC#N)cc1 (stereo unspecified)	35.9
Cc1ccc(CN(C)C(=O)CN2CCCC2Cn2cncn2)cc1 (stereo unspecified)	42.4
Cc1nc(C)n(CC2CCCN(Cc3nnc(C4CC4)o3)C2)n1 (stereo unspecified)	2.05
COC(=O)c1ccc(N(C(=O)c2cscn2)C(C)C)c(C)c1	27
CNc1cc2c(nn1)CCN(C(=O)c1ccoc1)C2	51.3
Cc1noc([C@H]2C[C@@H]3CCN(CC4CCOCC4)C[C@H]3O2)n1	27.7
Cc1cccc(C(C(=O)NC(C)(C)CN2CCOCC2)N(C)C)c1 (stereo unspecified)	-17.8
Cc1cccc(C(=O)N2CCN(S(C)(=O)=O)[C@@H](C)C2)c1C	40.3
Cn1ccnc1-c1cn(Cc2cn3c(n2)SCC3)nn1	5.75
O=C(NCc1cn2c(n1)CN(CC1CCOCC1)CC2)C1CCC1	60.2
NC(=O)C1CN(C(=O)Nc2ccccc2OCC(F)(F)F)CCO1 (stereo unspecified)	31.2
CC(C)OCc1ncn2c1CN(Cc1ccoc1)CCC2	59
COCCN(C)C[C@@H]1CN(C(=O)C(C)(C)c2ccccc2)C[C@@H]1CO	60.6
CCC1c2ccsc2CCN1C(=O)NCc1cc(C)on1 (stereo unspecified)	11.915
CN(C)S(=O)(=O)N1C[C@@H]2C[C@H](C(=O)Nc3ccccc3)[C@H](C1)O2	-22.5
COc1ccc(NC(=O)N2CCN(c3ncccn3)CC2)cn1	-7.11
CSC(C)C(=O)NCc1ccnc(N2CCN(C)CC2)c1 (stereo unspecified)	-11.98
O=C(NCc1ccccn1)[C@]12COC[C@H]1CN(Cc1cccnc1)C2	-17.2

Structure (SMILES)	INHIBITION [%]
NC(=O)C1CCCN(C(=O)c2cccc(OCc3cscn3)c2)C1 (stereo unspecified)	24.05
CCCc1nc(CN(CC)C(=O)c2ccc3c(c2)nnn3C)no1	52.8
Cc1ccc(C(C)(C)CNC(=O)NC(C)Cn2cncn2)cc1 (stereo unspecified)	61.1
CN(C)c1ncccc1CNc1snc(Cl)c1C#N	49.1
CCc1nc(C)c(CN2CCOC(CCCC(C)C)C2)[nH]1 (stereo unspecified)	68.9
Cc1cccnc1NC(=O)C1(n2cnnn2)CCCCC1	49.5
CC(C)C[C@@H](CO)n1cc(-c2cnc(-c3ccco3)nc2)nn1	-6.83
COc1ccccc1C(=O)NCCCN1CCCC1C(=O)N(C)C (stereo unspecified)	-1.85
Cn1ncc2c(=O)[nH]c(CN(Cc3ccco3)C3CC3)nc21	47
O=C(O)c1cc(-c2cccs2)nc2c(Br)cnn12	15.9
CC(NC(=O)NC1CCN(Cc2ccccc2)CC1)c1nncn1C (stereo unspecified)	-12.3
COc1cc2c(c(OC)c1OC)CCN(CCN1CCCCC1)CC2	54.8
COCCNc1ccc(CC2CCNC2)cn1 (stereo unspecified)	-26.2
O=C1COC2(CCN(CC3CCC3)CC2)CN1c1cncnc1	8.67
CC(C)CN(Cc1ccc(O)c(C(=O)O)c1)Cc1ccccn1	43.9
Cc1noc(C)c1CC(=O)N1CC[C@@](C)(O)[C@H](Oc2ccccc2)C1	41.55
CC(C)C(=O)N1CCCC1C(=O)Nc1cc(C(F)(F)F)ccc1F (stereo unspecified)	20.6
Cc1ncsc1CN1CCOC(C)(C(=O)N(C)C)C1 (stereo unspecified)	21.1
O=C1COC2(CCN(Cc3ccsc3)CC2)CN1	24.9
CCC(C)N(Cc1cccnc1)Cc1cc2c(cc1OC)OCO2 (stereo unspecified)	-19.8
CN(C)c1ncccc1CNC(=O)N1CCCC1c1cccs1 (stereo unspecified)	4.71
O=C(c1ccnnc1)N1C[C@H](OCC2CC2)[C@H]2COC[C@H]21	-2.25

Structure (SMILES)	INHIBITION [%]
CC(C)N(Cc1ccccn1)C(=O)CCC(=O)c1ccc(F)cc1F	36.9
CN(C)C(=O)c1ccc(C2CCCNC2)nc1 (stereo unspecified)	12.3
CC(C)c1nn(C)c(Cl)c1CNC1CCOc2ccccc21 (stereo unspecified)	53.3
CCc1nc(CN2CCN(C(=O)Cc3c(C)noc3C)CC2)cs1	50.4
O=C(NCCn1cccc1)C1CCC(=O)N(C2CCCC2)C1 (stereo unspecified)	41.2
Cc1cnn(C2CCCN(C(=O)c3ccc(OCC4CC4)nc3)C2)c1 (stereo unspecified)	13.483
CN(C)CC(=O)N1CCc2ncnc(-c3ccoc3)c2CC1	23.1
Cc1nc(NC(=O)C(C)N(C)Cc2ccc3c(c2)OCO3)sc1C (stereo unspecified)	46.3
Cc1cc(C(=O)NCCc2nc3c(s2)CCCC3)n(C)n1	68
CNC(=O)CCN(C)c1nc(-c2ccncc2)nc2c1CCNC2	35.8
Cc1nnnn1-c1cc(NCc2cc(C#N)ccc2F)ccc1F	32.3
CC(C)c1noc(CN2CCN(C(=O)c3cc(Cl)ccc3F)CC2)n1	-17
COc1ccc(CN2CCC(CO)(Cc3ccc(Cl)cc3)CC2)c(O)c1	31.6
COc1cccc(CNC(=O)C(C)N2CC(n3nc(C)cc3C)C2)c1 (stereo unspecified)	39.8
CC(NC(=O)N1CCNC(=O)CC1)c1ccc(OC(F)F)cc1 (stereo unspecified)	-18.3
CSCc1ccc(CNCCN2CCOCC2)o1	15.6
COCCN1CCCC(CCCc2ccccn2)(C(N)=O)C1 (stereo unspecified)	-58.7
CCC1c2cccn2CCN1S(=O)(=O)N1CCOCC1 (stereo unspecified)	31.2
